# A selection: hits, their analogues and other compounds. The true share with any hit is near 5.5%.
# ELG1 DNA repair: inhibitors of ELG1-dependent DNA repair in HEK293T cells; HEK293T ELG1-luciferase reporter, luminescence, 16 h; DNA damage induced by 5-fluorouridine; Potency, µM (highest dose often 46.1 µM), inactives show at the top dose activity change, negative = inhibition, hits mostly inhibitors; 330,000 compounds, 2.3% hits; note: potency is the fitted concentration of half-maximal effect; nearly all actives have a fitted effect of over 55% in size
#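 Step one: seed 2,000 cells per well. Step two: pin-transfer compound or DMSO alongside 5-fluorouridine. Step three: incubate 16 hr, 37 °C, 5% CO2. Step four: add ONE-Glo, wait 30 min, read luminescence.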
# FBPA coupling cs: coupling enzyme interference in Giardia aldolase counter-screen | coupling enzyme system counterscreen, AmpLite Red fluorescence | activity change, negative = inhibition, % at 58.2 µM, hits read low | 290,000 compounds, 0.67% hits | AID 2472; in the data active = activity change below about -30%
#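 Counterscreen lacking aldolase: glyceraldehyde-3-phosphate coupling-enzyme reagent preincubated 10 min at RT with compound (at 57.5 uM final), then substrate/coupling system with AmpLite Red added; fluorescence read at 525/598 nm after 20 min RT.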
# Sfp inh: blocks B. subtilis Sfp PPTase activity. Biochemical Sfp PPTase activity, qHTS. Potency, µM, for the others: largest response in the series, negative = inhibition, usual class: inhibitors. 310,000 compounds, 3.5% hits. AID 1490;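 note: the enzyme is Sfp with the accession as filed and its product quenches rhodamine fluorescence; potency is the fitted concentration of half-maximal effect; 0% = enzyme reaction without inhibitor and -100% = no enzyme wells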
#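 Sfp 15 nM + cpd, 15 min RT; start w/ rhodamine-CoA 5 uM, BHQ-2-YbbR 12.5 uM (final); 50 mM Hepes pH 7.6, 10 mM MgCl2, 0.01% NP-40, 0.01% BSA; read 525/598 nm at 0 and 30 min.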
# Giardia kill: Giardia lamblia killing; Giardia lamblia trophozoite viability; activity change, % at 7.66 µM, hits read low; 340,000 compounds, 0.15% hits; in the data active = activity change below about -80%; inconclusive = between about -30% and that limit;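 note: parasites exposed to compound for two days anaerobically before the ATP read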
#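 ATP-content bioluminescence gauges trophozoite survival. Cells (100/well) receive compound and incubate anaerobically for 48 hrs at 37 deg C; detection reagent follows for 15-30 min at room temperature.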
# Starred values were filed as active, the others as inactive; ? = inconclusive; / = no result given; ! = not confirmed by another sample. Unless noted, calls come from the whole dose curve; as a rule, active = well fitted curve in the direction sought with a large enough effect; inconclusive = small, poorly fitted or top-dose-only effect, or another doubt; inactive = no such curve, though single readings can be large; an effect the other way counts as inactive or inconclusive. Unless noted, % is set by controls: 0 for no effect and ±100 for the full control effect.
SMILES,ELG1 DNA repair,FBPA coupling cs,Sfp inh,Giardia kill
O=C(COC(=O)c1c2c(nc3ccccc13)/C(=C\c1cccs1)CCC2)Nc1ccccc1,14.6µM*,-3.5,28.7%,-16.0
O=C(NCc1ccccc1)c1ccc(CS(=O)Cc2ccc(Cl)cc2)o1 (stereo not given),-7.0%,0.7,2.0%,-5.8
Cn1c(=O)c2c(nc(N3CCCCC3)n2CCSc2nc3ccccc3s2)n(C)c1=O,-22.5%,-0.1,-9.2%,-3.5
O=C(CNC(=O)c1ccccc1)N/N=C/c1ccc([N+](=O)[O-])o1,?,-0.1,-10.0%,?
CN(C(=O)c1ccc(NC(=O)Cc2ccc(NC(=O)C3CCCN(C(=O)CCc4ccccc4)C3)cc2)cc1)C1CCCC1 (stereo not given),/,/,/,10.5
C/C(=N\NC(=O)c1nnn(-c2nonc2N)c1-c1ccccc1)c1ccccc1O,1.83µM*,2.3,-3.5%,43.5
COCC1=Cc2cc3c(cc2C(C(C(=O)OC)C(=O)OC)N1C(=O)OC)OCO3 (stereo not given),/,1.8,11.1%,/
N#Cc1c(-c2ccccc2)cc(-c2ccccc2)nc1SCCC(=O)O,?,17.7,44.7µM*,-14.3
Cc1ccc(NC(=O)CSc2nc3ncc(Cl)cc3[nH]2)c(C)c1,0.0%,1.4,8.8%,14.3
COc1ccc(C(C)(C)C)cc1NC(=S)NCCN1CCOCC1,3.6%,6.3,17.8µM*,12.6
Cc1ccc(OCCCC(=O)Nc2ccc(Cl)c(S(=O)(=O)N3CCOCC3)c2)cc1,23.1µM*,/,/,-3.3
Cc1ccccc1-n1c(C)n[nH]c1=S,1.5%,-3.7,79.4µM*,-5.4
O=C(Nc1cccc(C(=O)N2CCN(Cc3ccccc3)CC2)c1)c1ccccc1,20.6µM*,2.6,-5.2%,-4.4
CCCc1ccccc1OCCNS(=O)(=O)c1cc2c(cc1C)OCC(=O)N2,-1.7%,0.1,3.4%,-3.1
COc1cccc2sc(N3CCN(C(=O)c4ccc([N+](=O)[O-])o4)CC3)nc12,?,/,/,-86.9*
Cc1ccc(Cn2nc(C)c(C(=O)NCC(c3ccc(F)cc3)N3CCOCC3)c2Cl)cc1 (stereo not given),?,/,/,1.4
O=C(NC(=S)Nc1cccnc1)c1cccs1,?,0.1,56.2µM*,19.2
O=C(c1ccccc1)c1ccccc1N1C(=O)C=CC1=O,?,0.8,1.26µM*,-0.1
CC(=O)c1c(C)[nH]c(C(=O)Nc2cc(S(=O)(=O)N3CCCCC3)ccc2C)c1C,-1.3%,/,/,1.0
COC1=CC(=O)C=C(OC)C1=O,/,-81.3*,-80.4%,-24.0
COc1cc(C(=O)NNc2nc3cc4c(cc3s2)OCO4)cc(OC)c1OC,-20.8%,0.5,20µM*,17.8
COc1ccccc1N1CCN(C(=O)c2sc3nc(-c4ccc(F)cc4)cn3c2C)CC1,18.4µM*,2.0,6.1%,-4.7
Cc1ccc(-n2nc3c(c2NC(=O)C(C)(C)C)CSC3)c(C)c1,-1.1%,-1.3,70.8µM*,-3.8
Cc1ccc2nc(-c3cccc(Br)c3)cc(C(=O)NC3=NCCS3)c2c1,20.6µM*,-6.3,-20.1%,-2.2
CCCCNC(=S)N1CCN(Cc2ccc3c(c2)OCO3)CC1,-4.6%,2.3,14.1µM*,0.6
SMILES,ELG1 DNA repair,FBPA coupling cs,Sfp inh,Giardia kill
COC(=O)C1=C(C(=O)OC)[C@@H]2N(C)c3ccccc3[C@@]23C[C@@H](CO)N=C3N1,/,-1.2,17.4%,-3.1
O=S(=O)(Nc1nc2ccccc2nc1NCc1ccco1)c1ccccc1,-13.0%,3.8,23.8%,-2.4
CN(C)CC/C=C1/c2ccccc2Sc2c(O)cc(Cl)cc21,?,-30.8*,?,-12.5
N#C/C(=C\c1ccc(N2CCOCC2)cc1)c1ccccc1,?,-8.6,-19.3%,-0.5
Cc1ccc2cc(C(c3nnnn3C(C)(C)C)N3CCCCCC3)c(=O)[nH]c2c1 (stereo not given),15.9%,-9.2,?,-0.3
O=C(CCCN1C(=O)C(c2ccccc2)Oc2cccnc21)Nc1cccc(F)c1 (stereo not given),-1.6%,-0.7,5.9%,-3.6
COc1ccc(CC(=O)NNC(=O)CSc2nc(C)c(C)c(=O)[nH]2)cc1,10.9%,2.4,89.1µM*,8.3
CCCCn1c(N)c(N(C)C(=O)c2ccc(OCC3CCCO3)cc2)c(=O)[nH]c1=O (stereo not given),9.8%,/,/,-7.7
CCOC(=O)c1ccc(-n2c(CN3CCN(CC)CC3)nc3ccc([N+](=O)[O-])cc3c2=O)cc1,-19.0%,-0.1,-6.1%,-11.0
Cc1cc(C)c(C)c(OCCN2CC(C)OC(C)C2)c1 (stereo not given),9.9%,-2.9,44.7µM*,0.2
Oc1ccc(/C=N/n2cnn(Cc3ccccc3Cl)c2=S)c(O)c1,4.3%,5.1,14.1µM*,-1.3
C=CCN1CCN(c2nc3ccccc3nc2C#N)CC1,/,-0.1,56.2µM*!,/
CC(C)n1c(SCC(=O)Nc2ccccc2N2CCOCC2)nc2c1c(=O)n(C)c(=O)n2C,?,2.8,6.1%,2.6
CCN(CC)CCNC(=O)c1ccc(NC(=O)c2cc(S(=O)(=O)N3CCCCC3)ccc2N2CCOCC2)cc1,/,/,/,-11.0
COc1ccc(OC)c(CC(=O)Nc2ccc3c(c2)CCC3)c1,-19.9%,-1.2,5.7%,-3.1
Cc1ccoc1C(=O)N1CCCC(CCC(=O)N2CCN(c3ccccn3)CC2)C1 (stereo not given),20.6µM*,5.2,-5.8%,12.8
COc1cc(/C=C2\C(=O)N(c3ccc(NC(C)=O)cc3)N=C2c2ccccc2)ccc1O,12.1%,0.2,11.3%,-3.6
Cc1ccc(S(=O)c2snnc2C)cc1 (stereo not given),-5.5%,1.2,-1.7%,6.8
CC(C)CN(C#N)c1nc(N2CCOCC2)nc(N2CCOCC2)n1,-22.1%,3.8,14.0%,16.7
N#CCCn1c(=O)c(CCc2ccccc2)nc2cnc(Nc3ccccc3)nc21,/,6.1,9.8%,/
Cc1ccc(C2(c3ccccc3)NC(=O)N(CC(=O)NC3(C#N)CCCC3)C2=O)cc1C (stereo not given),-1.6%,/,/,-24.5
C=CCCCCCCCCc1nc(SCC(C)=O)n[nH]1,23.1µM*,4.1,3.1%,-0.3
OCCC1CN(Cc2cnc(-c3ccc(Cl)cc3)nc2)CCN1C1CCCC1 (stereo not given),6.51µM*,1.5,4.8%,-27.5
O=C(CN1C(=O)/C(=C/c2ccccc2F)SC1=S)NC1C=CS(=O)(=O)C1 (stereo not given),24.5%,-3.8,22.4µM*,1.7
O=C(NCc1cccnc1)c1ccc([N+](=O)[O-])o1,0.0%,-0.8,-2.0%,-89.5*
O=C(O)c1ncn(Cc2ccc(Br)cc2)c1C(=O)O,-6.0%,13.8,50.1µM*,2.4
O=C(O)c1cccc(-c2ccc(/C=c3/sc4nc5ccccc5n4c3=O)o2)c1,?,-1.7,?,14.2
CCOC(=O)c1c(C)nc2ccccc2c1-c1ccccc1,-4.5%,21.5,79.4µM*,-24.8

# Screening results deposited in PubChem by National Center for Advancing Translational Sciences (NCATS).
